Records with an inconclusive call do not appear. Activity calls are given as the source filed them. Calls follow the shape of the dose curve; as a rule, active = well fitted curve in the direction sought with a large enough effect; inconclusive = small, poorly fitted or top-dose-only effect, or another doubt; inactive = no such curve, though single readings can be large; an effect the other way counts as inactive or inconclusive.
Experiments:
Hek293T = test: Primary qHTS to identify gynecologic anti-cancer compounds using libraries of approved drugs and bioactive compounds (AID 1345084); details: Gynecologic cancer cell panel viability, ATPlite luminescence, 48 h, control line for the selectivity index; series mostly up to 57.5 µM; also: nearly all actives have a fitted effect of over 55% in size
Summary of the method: (§1)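 48 h compound exposure at 37 C, 5% CO2; five-point qHTS. ATPlite luminescence readout of cell ATP.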

JEG-3 = test: as above; details: Gynecologic cancer cell panel viability, ATPlite luminescence, 48 h; series mostly up to 57.5 µM
Summary of the method: as §1

OV90 = test: as above; details: Gynecologic cancer cell panel viability, ATPlite luminescence, 48 h; series mostly up to 57.5 µM
Summary of the method: as §1

PA-1 = test: as above; details: Gynecologic cancer cell panel viability, ATPlite luminescence, 48 h; series mostly up to 57.5 µM
Summary of the method: as §1

SKOV3 = test: as above; details: Gynecologic cancer cell panel viability, ATPlite luminescence, 48 h; series mostly up to 57.5 µM
Summary of the method: as §1

Tov-21-G = test: as above; details: Gynecologic cancer cell panel viability, ATPlite luminescence, 48 h; series mostly up to 57.5 µM
Summary of the method: as §1

Tov112D = test: as above; details: Gynecologic cancer cell panel viability, ATPlite luminescence, 48 h; series mostly up to 57.5 µM
Summary of the method: as §1

[1] = Drug repurposing screens with cells derived from glioblastoma tumor samples (AID 1345199); details: GBM patient neurospheres viability, ATP luminescence, 48 h; also: nearly all actives have a fitted effect of over 40% in size; also: potency is read from the fitted curve at half-maximal effect
Summary of the method: (§2)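 Primary testing used CD133+ neurospheres from four GBM patients, seven concentrations, 48 h exposure and ATP-based viability; confirmation added three slower-growing patient lines.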

astro = test: as above; details: viability, ATP luminescence, 48 h; series mostly up to 45.9 µM
Summary of the method: as §2

[2] = qHTS assay to identify inhibitors of the type 1 interferon - major histocompatibility complex class I in skeletal muscle: Counter screen cell viability and HiBit confirmation (AID 1347412); details: iHSKM muscle cells + IFN-b, HiBiT or CellTiter-Glo, 24 h; Potency: HiBiT; Viability, at 45.9 µM (top of the series); also: nearly all actives have a fitted effect of over 60% in size
Summary of the method: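 Luminescence read-out: Nano-Glo HiBiT lytic signal from C-terminally HiBiT-tagged HLA-B in CRISPR-edited human myoblasts, plus CellTiter Glo ATP as viability counter screen. IFN-beta 4.0 ng/ml; 24 hrs treatment at 37 C, 5% CO2.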

[3] = at 45.9 µM (top of the series), tumour line B
[4] = at 45.9 µM (top of the series), tumour line D
[5] = at 46 µM (top of the series), tumour line A
[6] = at 46.1 µM (top of the series), tumour line C
% is scaled to controls: 0 for no effect and ±100 for the full control effect.

CN1CCN(c2cc3c(cc2F)c(=O)c(C(=O)O)cn3-c2ccc(F)cc2)CC1
inactive: Potency (Hek293T) | Potency (JEG-3) | Potency (OV90) | Potency (PA-1) | Potency (SKOV3) | Potency (Tov-21-G) | Potency (Tov112D) | activity, negative = cell killing [1, 3] -7.1% | activity, negative = cell killing [1, 4] -1.79% | activity, negative = cell killing [1, 5] -26.7% | activity, negative = cell killing [1, 6] 5.61% | Potency (astro)

CCCCCCCCCCCCSCCOCCO
active: Potency ([1]; tumour line A) 35.5 µM
inactive: Potency (Hek293T) | Potency (JEG-3) | Potency (OV90) | Potency (PA-1) | Potency (SKOV3) | Potency (Tov-21-G) | Potency (Tov112D) | activity, negative = cell killing [1, 3] -1.92% | activity, negative = cell killing [1, 4] -19.1% | activity, negative = cell killing [1, 6] 9.86% | Potency (astro)

CC(=O)Oc1ccc(C)cc1
inactive: Potency (Hek293T) | Potency (JEG-3) | Potency (OV90) | Potency (PA-1) | Potency (SKOV3) | Potency (Tov-21-G) | Potency (Tov112D) | activity, negative = cell killing [1, 3] -11.7% | activity, negative = cell killing [1, 4] -7.35% | activity, negative = cell killing [1, 5] -28.8% | activity, negative = cell killing [1, 6] -10.6% | Potency (astro)

N#CCC(=O)NN
inactive: Potency (Hek293T) | Potency (JEG-3) | Potency (OV90) | Potency (PA-1) | Potency (SKOV3) | Potency (Tov-21-G) | Potency (Tov112D) | activity, negative = cell killing [1, 3] -9.6% | activity, negative = cell killing [1, 4] -5.43% | activity, negative = cell killing [1, 5] -40.8% | activity, negative = cell killing [1, 6] -7.01% | Potency (astro)

FC1(F)C(F)(F)C(F)(F)C2(F)C(F)(F)C(F)(F)C(F)(F)C(F)(F)C2(F)C1(F)F (stereo not given)
inactive: Potency (Hek293T) | Potency (JEG-3) | Potency (OV90) | Potency (PA-1) | Potency (SKOV3) | Potency (Tov-21-G) | Potency (Tov112D) | activity, negative = cell killing [1, 3] -14.2% | activity, negative = cell killing [1, 4] -0.34% | activity, negative = cell killing [1, 6] -17% | Potency (astro)

CCCCC(CC)COC(=O)/C=C/c1ccc(OC)cc1 (stereo not given)
inactive: Potency (Hek293T) | Potency (JEG-3) | Potency (OV90) | Potency (PA-1) | Potency (SKOV3) | Potency (Tov-21-G) | Potency (Tov112D) | activity, negative = cell killing [1, 3] -11.8% | activity, negative = cell killing [1, 4] -6.07% | activity, negative = cell killing [1, 5] -26.1% | activity, negative = cell killing [1, 6] 6.67% | Potency (astro)

Cc1cccc(C)c1NC(=O)c1ccccc1C(=O)O
inactive: Potency (Hek293T) | Potency (JEG-3) | Potency (OV90) | Potency (PA-1) | Potency (SKOV3) | Potency (Tov-21-G) | Potency (Tov112D) | activity, negative = cell killing [1, 3] -1.45% | activity, negative = cell killing [1, 4] -18.5% | activity, negative = cell killing [1, 6] -17.8% | Potency (astro)

CCNC(=O)NCc1cccc(Cl)c1
inactive: Potency (Hek293T) | Potency (JEG-3) | Potency (OV90) | Potency (PA-1) | Potency (SKOV3) | Potency (Tov-21-G) | Potency (Tov112D) | activity, negative = cell killing [1, 3] -11.2% | activity, negative = cell killing [1, 4] -6.28% | activity, negative = cell killing [1, 5] -30% | activity, negative = cell killing [1, 6] -10.1% | Potency (astro)

COc1ccc(/C=N/NC(=O)c2ccncc2)cc1OC
inactive: Potency (Hek293T) | Potency (JEG-3) | Potency (OV90) | Potency (PA-1) | Potency (SKOV3) | Potency (Tov-21-G) | Potency (Tov112D) | activity, negative = cell killing [1, 3] -3.24% | activity, negative = cell killing [1, 4] -6.28% | activity, negative = cell killing [1, 6] -25% | Potency (astro)

CCCCCCCCOc1ccc(C(=O)c2ccccc2)c(O)c1
inactive: Potency (Hek293T) | Potency (JEG-3) | Potency (OV90) | Potency (PA-1) | Potency (SKOV3) | Potency (Tov-21-G) | Potency (Tov112D) | activity, negative = cell killing [1, 3] -18.7% | activity, negative = cell killing [1, 4] -9.16% | activity, negative = cell killing [1, 6] -24.6% | Potency (astro)

CCC1NC(=O)c2cc(S(N)(=O)=O)c(Cl)cc2N1 (stereo not given)
inactive: Potency (Hek293T) | Potency (JEG-3) | Potency (OV90) | Potency (PA-1) | Potency (SKOV3) | Potency (Tov-21-G) | Potency (Tov112D) | activity, negative = cell killing ([1]; at 20 µM (top of the series), tumour line C) -6.38% | activity, negative = cell killing ([1]; at 21.2 µM (top of the series), tumour line B) -2.62% | activity, negative = cell killing ([1]; at 21.2 µM (top of the series), tumour line D) -14.7% | activity, negative = cell killing ([1]; at 21.3 µM (top of the series), tumour line A) -12.3% | Potency (astro)

CC1=C(C(=O)O)N2C(=O)[C@@H](NC(=O)[C@H](N)c3ccccc3)[C@H]2SC1
inactive: Potency (Hek293T) | Potency (JEG-3) | Potency (OV90) | Potency (PA-1) | Potency (SKOV3) | Potency (Tov-21-G) | Potency (Tov112D) | activity, negative = cell killing [1, 3] -0.246% | activity, negative = cell killing [1, 4] -6.88% | activity, negative = cell killing [1, 5] -19.6% | activity, negative = cell killing [1, 6] -1.45% | Potency [2]

— PubChem BioAssay (NCATS)
